Test results taken from PMC12431657, “Discovery and mechanistic insights of dibenzoylmethane as a broad spectrum inhibitor of coronavirus” (PLOS Pathogens, 2025).
Like-named read-outs stand apart in the source and are kept apart here. Among all 3,300 compounds or so, about 60 (2%) showed an effect of 50% or more. This is one part of a sample in which strong results are shown more often than they occur.

Tested on: HCoV-OC43
Set-up: species or system RD; HTS, protection from HCoV-OC43 induced cell death, luminescent cell viability (CellCounting-Lite 2.0), inhibition rate
Settings: 10 µM, inhibitor

Row | Compound | OC43 Inhibition rate (24 h post infection, 1 h compound pre-incubation) [%] | OC43 Inhibition rate (24 h)
1 | O=C1C([C@@H]2O[C@H](CO)[C@@H](O)[C@H](O)[C@H]2O)=C(O)/C(=C(O)/C=C/c2ccc(O)cc2)C(=O)C1(O)[C@@H]1O[C@H](CO)[C@@H](O)[C@H](O)[C@H]1O (stereo partly drawn) [Hydroxysafflor yellow A] | – | 0.2
2 | COc1cc2ccc(=O)oc2c2ccoc12 [Sphondin] | – | 0.1%
3 | C[C@H]1CCC[C@@H](O)CCCCCc2cc(O)cc(O)c2C(=O)O1 [Beta-Zearalanol] | – | 0%
4 | Cc1c([C@H](C)[C@@H]2NC[C@@H](C)C[C@H]2O)ccc2c1C[C@H]1[C@H]2CC=C2C[C@@H](O[C@@H]3O[C@H](CO)[C@@H](O)[C@H](O)[C@H]3O)CC[C@@]21C [Veratrosine] | – | 5.4%
5 | CC(C)=CCC[C@H](C(=O)O)[C@H]1CC[C@]2(C)C3=C(CC[C@@]12C)[C@@]1(C)CCC(=O)C(C)(C)[C@H]1CC3 [β-Elemonic acid] | – | -1.4%
6 | CC1(C)OC1COc1c2occc2cc2ccc(=O)oc12 (stereo not drawn) [Oxyimperatorin] | – | 2.8%
7 | Cc1ccc(C=O)cc1 [p-Tolualdehyde] | – | -0.1%
8 | Oc1c(Br)cccc1Br [2,6-Dibromophenol] | – | 1.1%
9 | C[C@@H]1CC[C@@]2(NC1)O[C@H]1C[C@H]3[C@@H]4CC=C5C[C@@H](O[C@@H]6O[C@H](CO)[C@@H](O[C@@H]7O[C@@H](C)[C@H](O)[C@@H](O)[C@H]7O)[C@H](O)[C@H]6O)CC[C@]5(C)[C@H]4CC[C@]3(C)[C@H]1[C@@H]2C [Khasianine] | – | 67.5%
10 | CCC(=O)O[C@H]1[C@H](O[C@@H]2[C@@H](C)[C@H](O[C@H]3C[C@@](C)(OC)[C@@H](O)[C@H](C)O3)[C@@H](C)C(=O)O[C@H](CC)[C@@](C)(O)[C@H](O)[C@@H](C)C(=O)[C@H](C)C[C@@]2(C)O)O[C@H](C)C[C@@H]1N(C)C [Erythromycin estolate, erythromycin estolate] | 99.7 | –
11 | C[C@H]1CCCC(=O)CCC/C=C/c2cc(O)cc(O)c2C(=O)O1 [Zearalenone] | – | 56.4%
12 | O=C1C=CC[C@@H]2[C@H]3CCC[N+]4([O-])CCC[C@@H](CN12)[C@@H]34 (stereo partly drawn) [Oxysophocarpine] | – | -0.3
13 | C=C(C)[C@@H]1[C@H]2OC(=O)[C@@H]1[C@]1(O)C[C@H]3O[C@]34C(=O)O[C@H]2[C@]14C [Picrotoxinin] | – | 0.5%
14 | COc1cc([C@@H]2c3cc4c(cc3C(=O)[C@H]3COC(=O)[C@H]23)OCO4)cc(OC)c1OC [Podophyllotoxone] | – | 4.4%
15 | C[C@@H]1CC[C@@]2(OC1)O[C@H]1C[C@H]3[C@@H]4CC=C5C[C@@H](O[C@@H]6O[C@H](CO)[C@@H](O[C@@H]7O[C@@H](C)[C@H](O[C@@H]8O[C@@H](C)[C@H](O)[C@@H](O)[C@H]8O)[C@@H](O)[C@H]7O)[C@H](O)[C@H]6O[C@@H]6O[C@@H](C)[C@H](O)[C@@H](O)[C@H]6O)CC[C@]5(C)[C@H]4CC[C@]3(C)[C@H]1[C@@H]2C [Formosanin C] | – | 5.5%
